PubChem BioAssay
Inconclusive results are not listed. The source made the active and inactive calls.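 Rule for the calls, unless noted: active = growth inhibition above 25% in both replicates, a cutoff set 3 SD above the mean; inconclusive = above 25% in only one replicate; inactive = the rest.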

Assays:
[1] = Her2 expression decrease, cell viability multiplex – SKBR3 breast tumor cells, AlphaScreen, ATP viability, primary screen (AID 461;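 active = Her2 level under about 52% in both replicate screens, with viability over 70% of control, limit read from the data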;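 for Her2 level: lower value means less Her2 protein in the cells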;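 for viability: percent of carrier control wells set as 100% viability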); conditions: SKBR3 Her2 protein level, 18-24 h, measured here: SKBR3 viability, ATP luminescence, at 10 µM
[2] = biological target: Receptor tyrosine-protein kinase erbB-2 (Homo sapiens) (UniProt P04626); assay: as above; conditions: 18-24 h, at 10 µM, stronger effect = lower value
[3] = reduced viability of SK-BR-3 breast cancer cells – cell-based, 24 h, human, pilot screen (AID 572;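 active = viability at or below 10% of carrier control in both of two separate runs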;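 note: compound exposure lasted between 18 and 24 h rather than exactly 24 h; 100% = carrier-treated control wells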); conditions: SK-BR-3 viability, CellTiter-Glo luminescence, at 10 µM, stronger effect = lower value
[4] = HUVEC growth inhibition – cell-based, human, primary screen (AID 575;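 active = viability at or below 30% in both replicate assays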;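 note: 100% = median of untreated cell wells with 0.1% DMSO on each plate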); conditions: HUVEC proliferation, CellTiter-Glo luminescence, 72 h; at 10 µM; stronger effect = lower value
[5] = H69AR cell proliferation blockers – human, duplicate replicates, primary screen (AID 580;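 active = viability at or under a set limit in both replicates, limit being median viability minus 3 SD, cut at about 48% in these data, passing the limit was not always enough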;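 note: 100% = mean luminescence of untreated wells and 0% = no signal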); conditions: H69AR lung tumor cells viability, ATP luminescence, 72 h; at 10 µM; stronger effect = lower value
[6] = MRP1 drug-resistance reversers in H69AR cells – cell-based, doxorubicin co-treatment, pilot screen (AID 601;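 active = viability loss from added drug above about 55%, and viability with drug at most 40%, in both replicates, limit read from the data, passing the limit was not always enough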); conditions: CellTiter-Glo, 72 h, at 10 µM; for differential viability (reversal): stronger effect = higher value
[7] = yeast transport mutant growth inhibition pilot in 384-well plates, post-Golgi transport modulator project (AID 636; in the data active = inhibition above about 31%); conditions: absorbance 615 nm, about 18 h, stronger effect = higher value
[8] = growth suppression of yeast trafficking mutant, preliminary HTS, modulators of trafficking downstream of Golgi apparatus project, 1536-format plate, OD 615 nm (AID 637; in the data active = inhibition above about 30%); conditions: yeast transport mutant growth, absorbance 615 nm, 18 h; stronger effect = higher value
[9] = S. cerevisiae growth inhibition in permissive medium (OD615), pilot counter-assay for S. cerevisiae lifespan shortening project, permissive growth control (AID 705); conditions: OD615, 24 h, at 10 µM, stronger effect = higher value
[10] = S. cerevisiae growth inhibition in restrictive medium, OD615, pilot screen, restrictive growth control, yeast lifespan reduction project (AID 706;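 active = growth inhibition above a set limit, 3 SD over mean compound inhibition, in both replicates, cut at about 43% in these data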;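 note: modified DeaD lifespan yeast strain shifted to restrictive glucose medium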); conditions: OD615, 48 h, at 10 µM, stronger effect = higher value
[11] = doxorubicin toxicity protection in MRP-1 cells – H69AR cells, CellTiter-Glo, duplicate, MRP-1 activator project, pilot screen (AID 807;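 active = viability increase at or above a cutoff of the median across tested compounds plus 3 SD, cut at about 8.5% in these data, passing the limit was not always enough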;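 note: compound pretreatment 18-22 h then 72 h combined with doxorubicin; 0% = doxorubicin alone and 100% = vehicle without doxorubicin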); conditions: H69AR viability with doxorubicin, CellTiter-Glo luminescence; at 10 µM; stronger effect = higher value
[12] = viability of HCT116 without oncogenic beta-catenin – human colon tumor cells, pilot screen (AID 823;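 active = cell viability at or below a set limit in both duplicate runs, the limit being the all-compound median minus 4 SD, cut at about 23% in these data, passing the limit was not always enough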;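 note: 0% = wells killed by 20 µM Hyamine and 100% = untreated DMSO cell wells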); conditions: HCT116 beta-catenin knockout viability, CellTiter-Glo, 60 h; at 10 µM; stronger effect = lower value
[13] = viability of PTEN-null HCT116 cells – cell-based, HCT116 clonal line, CellTiter-Glo, pilot screen (AID 824;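 active = viability at or below 27.92% in each of two runs, the all-compound median minus 4 SD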;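 note: 0% = 20 µM Hyamine control and 100% = vehicle cell control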); conditions: HCT116 PTEN-deleted viability, 60 h, at 10 µM, stronger effect = lower value
[14] = RAM pathway blockade in budding yeast – dse1pr::URA3 reporter, 5-FOA selection, pilot screen (AID 869;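 active = inhibition over a set limit, the all-compound mean plus 3 SD, in both replicate runs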;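 note: 0% = DMSO wells with no growth and 100% = 10 µM 1-NA-PP1 with full growth; RAM network block rescues cells from 5-FOA so hits raise OD615 growth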); conditions: S. cerevisiae dse1pr::URA3 5-FOA growth, OD615, 2 d; at 10 µM; stronger effect = higher value; strain carries analog-sensitive mutant Cbk1 kinase
[15] = RAM signaling pathway blockade in yeast – S. cerevisiae, Pdr1DBD-CYC8 efflux-inhibited sensitized strain, primary screen (AID 1298;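 active = RAM network inhibition above 8.4% in each of two replicates, 3 SD over the compound average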;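 note: 0% = DMSO untreated cells without growth and 100% = 10 µM 1-NA-PP1 full growth; higher means more yeast growth rescued from 5-FOA killing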); conditions: S. cerevisiae cbk1-as DSE1-URA3 strain, 5-FOA growth OD615, 2 d; at 50 µM; stronger effect = higher value
[16] = H69AR cells + 2 uM doxorubicin, measured here: viability with 2 uM doxorubicin, stronger effect = lower value
[17] = H69AR cells, compound alone cytotoxicity

Sequence of Receptor tyrosine-protein kinase erbB-2 (Homo sapiens) (P04626 whole entry, looked up): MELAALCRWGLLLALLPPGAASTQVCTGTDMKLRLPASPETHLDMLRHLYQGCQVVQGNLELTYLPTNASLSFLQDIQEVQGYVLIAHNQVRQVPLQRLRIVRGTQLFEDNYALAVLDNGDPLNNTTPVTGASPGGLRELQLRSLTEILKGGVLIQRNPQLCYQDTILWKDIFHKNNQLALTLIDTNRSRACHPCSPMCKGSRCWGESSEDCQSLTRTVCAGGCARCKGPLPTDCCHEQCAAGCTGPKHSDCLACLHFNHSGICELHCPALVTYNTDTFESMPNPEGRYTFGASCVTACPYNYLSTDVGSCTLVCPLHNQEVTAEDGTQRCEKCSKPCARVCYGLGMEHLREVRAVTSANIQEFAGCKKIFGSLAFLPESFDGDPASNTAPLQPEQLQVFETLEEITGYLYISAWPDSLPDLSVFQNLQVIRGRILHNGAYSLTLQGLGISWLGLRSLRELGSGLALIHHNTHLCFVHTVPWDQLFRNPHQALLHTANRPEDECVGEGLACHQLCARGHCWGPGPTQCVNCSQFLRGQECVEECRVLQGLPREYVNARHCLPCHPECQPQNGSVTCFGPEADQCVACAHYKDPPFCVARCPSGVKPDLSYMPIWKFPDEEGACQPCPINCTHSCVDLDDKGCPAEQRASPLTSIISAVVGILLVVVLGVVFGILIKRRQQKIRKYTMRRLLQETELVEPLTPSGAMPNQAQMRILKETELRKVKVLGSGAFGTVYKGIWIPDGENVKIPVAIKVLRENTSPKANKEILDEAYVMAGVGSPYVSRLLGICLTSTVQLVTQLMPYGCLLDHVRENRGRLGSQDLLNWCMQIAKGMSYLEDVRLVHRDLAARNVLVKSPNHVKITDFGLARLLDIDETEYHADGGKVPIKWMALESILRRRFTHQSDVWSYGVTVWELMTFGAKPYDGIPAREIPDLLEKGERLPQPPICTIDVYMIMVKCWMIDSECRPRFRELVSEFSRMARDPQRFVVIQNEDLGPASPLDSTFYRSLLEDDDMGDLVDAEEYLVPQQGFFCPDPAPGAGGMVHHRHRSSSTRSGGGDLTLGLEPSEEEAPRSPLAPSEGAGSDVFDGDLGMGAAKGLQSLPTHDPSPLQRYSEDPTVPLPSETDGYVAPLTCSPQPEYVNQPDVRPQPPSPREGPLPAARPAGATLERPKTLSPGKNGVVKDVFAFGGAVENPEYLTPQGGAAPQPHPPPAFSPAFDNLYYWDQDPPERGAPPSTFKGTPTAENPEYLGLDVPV

Row | Structure (SMILES) | viability [1] | Her2 level [2] | viability [3] | viability [4] | viability [5] | differential viability (reversal) ([6]; H69AR cells + 2 uM doxorubicin) | viability [6, 16] | viability [6, 17] | inhibition [7] | inhibition [8] | growth inhibition [9] | growth inhibition [10] | viability increase [11] | viability [12] | viability [13] | inhibition [14] | RAM network inhibition [15]
1 | O=C(Nc1cccc2ccccc12)c1ccc(Br)o1 | 120% | 88.5% (inactive) | 120% (inactive) | 87.1% (inactive) | 84% (inactive) | -1.12% (inactive) | 85.1% | 84% | -3.25% (inactive) | -0.17% (inactive) | -10% (inactive) | 1.96% (inactive) | -1.67% (inactive) | 94.3% (inactive) | 90.8% (inactive) | 0.995% (inactive) | 3.58% (inactive)
2 | Cn1c(=O)c2c(nc(SCCOc3ccc4ccc(=O)oc4c3)n2C)n(C)c1=O | 98.5% | 91.5% (inactive) | 98.5% (inactive) | 102% (inactive) | 104% (inactive) | 14.3% (inactive) | 89.6% | 104% | -2.93% (inactive) | -1.97% (inactive) | -4.61% (inactive) | 1.18% (inactive) | 1.22% (inactive) | 99% (inactive) | 103% (inactive) | 0.27% (inactive) | 2.41% (inactive)
3 | N#Cc1nc(COc2ccccc2Cl)oc1N1CCCCCC1 | 96.5% | 104% (inactive) | 96.5% (inactive) | 79.6% (inactive) | 93.1% (inactive) | -3.75% (inactive) | 96.9% | 93.1% | -3.6% (inactive) | -3.17% (inactive) | 7.94% (inactive) | 6.52% (inactive) | 2.96% (inactive) | 98.7% (inactive) | 87.5% (inactive) | 2.3% (inactive) | 5.67% (inactive)
4 | Cc1cccc(Cn2c(SCC(=O)Nc3ccccc3)nc3c2c(=O)[nH]c(=O)n3C)c1 | 81.5% | 97% (inactive) | 81.5% (inactive) | 93.9% (inactive) | 81.8% (inactive) | -0.02% (inactive) | 81.8% | 81.8% | -1.33% (inactive) | 0% (inactive) | -12.4% (inactive) | -8.03% (inactive) | -1.01% (inactive) | 91% (inactive) | 71% (inactive) | 1.79% (inactive) | 5.01% (inactive)
5 | c1ccc(CN2CCN(CCCNc3ccc4nnc(-c5ccccc5)n4n3)CC2)cc1 | 83% | 78.5% (inactive) | 83% (inactive) | 50.2% (inactive) | 86.3% (inactive) | 55.5% (active) | 30.8% | 86.3% | 0.13% (inactive) | -2.17% (inactive) | -8.05% (inactive) | 5.01% (inactive) | -7.78% (inactive) | 50% (inactive) | 55.5% (inactive) | 2.78% (inactive) | 3.65% (inactive)
6 | Brc1ccccc1-c1nc(-c2ccccc2)no1 | 88% | 84.5% (inactive) | 88% (inactive) | 89.1% (inactive) | 74.3% (inactive) | -8.99% (inactive) | 83.3% | 74.3% | -2.6% (inactive) | -8% (inactive) | -7.54% (inactive) | 8.43% (inactive) | -5.68% (inactive) | 72% (inactive) | 70.6% (inactive) | 0.565% (inactive) | 3.53% (inactive)
7 | O=C(Cn1nc(Cc2ccncc2)c2ccccc2c1=O)N1CCN(C(=O)c2ccco2)CC1 | 98.5% | 110% (inactive) | 98.5% (inactive) | 85.6% (inactive) | 86% (inactive) | -8.19% (inactive) | 94.2% | 86% | -4.93% (inactive) | -4.5% (inactive) | -0.345% (inactive) | 9.88% (inactive) | -1.96% (inactive) | 106% (inactive) | 107% (inactive) | 1.01% (inactive) | 5.75% (inactive)
8 | Clc1ccc(SCCCCn2ccnc2)cc1 | 90.5% | 113% (inactive) | 90.5% (inactive) | 102% (inactive) | 99.2% (inactive) | 10.9% (inactive) | 88.3% | 99.2% | 1.22% (inactive) | -1% (inactive) | 1.02% (inactive) | -14.2% (inactive) | 0.79% (inactive) | 64.8% (inactive) | 65.7% (inactive) | 0.96% (inactive) | -0.38% (inactive)
9 | CC1(C)CC(=O)N(CC(=O)NCc2ccccc2)c2ccccc2S1(=O)=O | 78.5% | 112% (inactive) | 78.5% (inactive) | 106% (inactive) | 92.6% (inactive) | -8.55% (inactive) | 101% | 92.6% | -4.67% (inactive) | -1.33% (inactive) | -3.67% (inactive) | 6.21% (inactive) | -1.93% (inactive) | 107% (inactive) | 100% (inactive) | 0.485% (inactive) | 3.51% (inactive)
